The source of these data is the supplement of paper PMC13380429.

The subject of this test is Vero E6 infected with SARS-CoV-2. As to the kind of experiment: morphology score (similarity to uninfected cells); higher = more like uninfected cells. Particulars: 24 h.
As to `Oc1c(I)cc(Cl)c2cccnc12` [clioquinol] (10 µM), the morphology score was 0.127. As to `O=C(/C=C/c1ccccc1)NCCO` [brolitene] (10 µM), the morphology score came out at 0.199.

Compound `CC(C)(C)NC[C@H](O)COc1cccc2c1CCCC2=O` [levobunolol] (10 µM) yielded a morphology score of 0.0302. The figure for `O=C1NC(=O)[C@@]2(CCOc3ccc(F)cc32)N1` [sorbinil] (10 µM) is 0.139; for `O=C(O)C(O)Cc1ccc(O)c(O)c1` (centres undefined) [sodium-danshensu] (10 µM) it is 0.114; for `COCC1(CO)C(=O)C2CCN1CC2` (centres undefined) (10 µM) it is 0.212. In the case of `CCCS(=O)(=O)Nc1ccc(F)c(C(=O)c2c[nH]c3ncc(-c4ccc(Cl)cc4)cc23)c1F` [vemurafenib] (10 µM) it was 0.25. The figure for `CC[N+](CC)(CCNC(=O)C(=O)NCC[N+](CC)(CC)Cc1ccccc1Cl)Cc1ccccc1Cl` [ambenonium] (10 µM) is 0.131. Take `CCN(CC)CC1CCCCN1CC(=O)N1c2ccccc2C(=O)Nc2cccnc21` (centres undefined) [otenzepad] (10 µM): the morphology score is 0.171.

Take `COC(=O)[C@@H](N)CS` [mecysteine] (10 µM): the morphology score was -0.052.

For `Nc1c(CC(=O)O)cccc1C(=O)c1ccccc1` [amfenac] (10 µM), the morphology score was determined as 0.0516. Regarding `CCN1C(=O)NC(c2ccccc2)C1=O` (centres undefined) [ethotoin] (10 µM), the morphology score worked out at 0.221.

Consider `CC1(N2CCC(n3c([C@@H]4CCCNC4)nc4ccccc43)CC2)CCCCCCC1` (10 µM), for which the morphology score amounted to 0.62. Turning to `CC(=O)[C@@]1(O)CC[C@H]2[C@@H]3C=C(Cl)C4=CC(=O)[C@@H]5C[C@@H]5[C@]4(C)[C@H]3CC[C@@]21C` (10 µM), the morphology score amounted to 0.204. The figure for `CCN(CC)CC1CCN(c2ncc3ncnc(Nc4ccc(F)c(Cl)c4)c3n2)CC1` (10 µM) is -0.273; for `C=C1C(=O)O[C@@H]2C[C@@]3(C)CCC[C@H](C)C3=C[C@H]12` [alantolactone] (10 µM) it is 0.304. The compound `CCOc1nc2c(N)ncnc2n1CC` (10 µM) gave a morphology score of 0.236. Regarding `CCCCNC(=O)NS(=O)(=O)c1ccc(C)cc1` [tolbutamide] (10 µM), the morphology score was found to be 0.121.

Take `CC(C)N(CCNC(=O)CN1CCCC1=O)C(C)C` [pramiracetam] (10 µM): the morphology score was -0.0542.

Regarding `CC(=O)CC(c1ccccc1)c1c(O)c2ccccc2oc1=O` (centres undefined) [warfarin] (10 µM), the morphology score is -0.0329. With `COc1ccc(/C=C\c2cc(OC)c(OC)c(OC)c2)cc1O` [combretastatin-A-4] (10 µM), the morphology score is 0.000765. The figure for `CN1CCN(Cc2ccc(Nc3ncc(Cl)c(Nc4ccccc4S(=O)(=O)N(C)C)n3)cc2)CC1` (10 µM) is -0.145; for `CCN1CCCC1CNC(=O)c1cc(S(=O)(=O)CC)c(N)cc1OC` (centres undefined) [amisulpride] (10 µM) it is 0.114; for `O=C(O)CCCN1C(=O)c2cccc3cccc(c23)C1=O` [isodibut] (10 µM) it is 0.205. `CS(=O)(=O)n1cc2c(n1)CN([C@H]1CO[C@H](c3cc(F)ccc3F)[C@@H](N)C1)C2` [omarigliptin] (10 µM) gave a morphology score of 0.198.

On to `OCCN1CCN(CCCN2c3ccccc3Sc3ccc(C(F)(F)F)cc32)CC1` [fluphenazine] (0.833333 µM), for which the morphology score was -0.174. In the case of `Cc1cc(OCc2nnc(SC3CCCC3)n2-c2cccnc2)ccc1-c1ccc(S(C)(=O)=O)cc1` (0.833333 µM), the morphology score came to 0.0612. The figure for `CC[C@@H]1/C=C(\C)C[C@H](C)C[C@H](OC)[C@H]2O[C@@](O)(C(=O)C(=O)N3CCCC[C@H]3C(=O)O[C@H](/C(C)=C/[C@@H]3CC[C@@H](O)[C@H](OC)C3)[C@H](C)[C@@H](O)CC1=O)[C@H](C)C[C@@H]2OC` [ascomycin] (10 µM) is 0.0662; for `CC1(C)O[C@@H]2C[C@H]3[C@@H]4CCC5=CC(=O)C=C[C@]5(C)[C@H]4[C@@H](O)C[C@]3(C)[C@]2(C(=O)CO)O1` [desonide] (10 µM) it is 0.0066; for `N#CN=C(NCCCCCCOc1ccc(Cl)cc1)Nc1ccncc1` (10 µM) it is -0.0862. In the case of `CC(C)OC(=O)CNC(=O)[C@H](CS)NC(=O)CC[C@H](N)C(=O)O` [glutathione-monoisopropyl-ester] (10 µM) it was 0.0539; in that of `S=C(NC1CCCCC1)N1CCC(c2cnc[nH]2)CC1` [thioperamide] (10 µM), 0.083; in that of `O=C1[C@H](Cc2ccc(O)cc2)N2C(=O)CCN(C(=O)NCc3ccccc3)[C@H]2CN1Cc1cccc2ccccc12` (10 µM), 0.0761.

The compound `O=C1O[C@H]([C@@H](O)CO)C(O)=C1O` (10 µM) registered a morphology score of 0.1. Take `C[C@]12CC[C@@H]3c4ccc(OC(=O)c5ccccc5)cc4CC[C@H]3[C@@H]1CC[C@@H]2O` [estradiol-benzoate] (10 µM): the morphology score is -0.19. In the case of `COCCN1CCC(C(=O)NO)(S(=O)(=O)c2ccc(Oc3ccc(OC(F)(F)F)cc3)cc2)CC1` (10 µM) it was 0.0474. The figure for `Cc1ncc(CO)c(C=O)c1O` [pyridoxal] (10 µM) is -0.165. As for `O=C(Nc1cnn2ccc(N3CCC[C@@H]3c3cc(F)ccc3F)nc12)N1CC[C@H](O)C1` [larotrectinib] (10 µM), the morphology score is -0.124. The figure for `CNC(=O)O[C@H]1COc2ccc(N3CCN(C4COC4)CC3)cc2[C@@H]1NC(=O)c1ccc(F)cc1` (10 µM) is 0.123.
